# PubChem BioAssay AID1963576 (National Center for Advancing Translational Sciences (NCATS), 2024)
# Among all 46,000 compounds or so, about 60 (0.1%) were called active. Another 3% or so got no clear call; they are omitted. The call rests on the fitted dose curve; in most records, active means well fitted inhibition curve with a large enough effect; inconclusive means small, poorly fitted or top-dose-only effect; inactive means no such curve, though single readings can be large or run the other way. What follows is part of a selection rich in actives, with near analogues and random picks from the rest. A call without a number means that no potency is given here.
# Experiment: Primary qHTS assay for Inhibitors of ovarian cancer metastasis using an organotypic tumor microenvironment (TME) model. Further: nearly all actives have a fitted effect of over 65% in size.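 On potency: count of GFP cancer cells still attached after washing and fixation.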
# Conditions: SKOV3ip1-GFP adhesion/invasion on 3D omental model, fluorescence; series mostly up to 45.8 µM
# Excerpt: PI: Ernst Lengyel MD., Ph.D. Department of Obstetrics and Gynecology, Section of Gynecologic Oncology University of Chicago Medicine, Chicago, Illinois. The tumor microenvironment (TME) is a key determinant of metastatic efficiency. We performed a quantitative high-throughput screen (qHTS) of diverse medicinal chemistry tractable scaffolds (44,420 compounds) and pharmacologically active small molecules (386 compounds) using a layered organotypic, robust assay representing the ovarian cancer metastatic TME. This 3D model contains primary human mesothelial cells, fibroblasts, and extracellular matrix, to which fluorescently labeled ovarian cancer cells are added. Initially, 100 compounds inhibiting ovarian cancer adhesion/invasion to the 3D model in a dose-dependent manner were identified. Of those, eight compounds were confirmed active in five high-grade serous ovarian cancer cell lines and were further validated in secondary in vitro and in vivo biological assays. […] Specifically, NCGC00117362 and PP-121 inhibited ovarian cancer adhesion, invasion, and proliferation, whereas milciclib inhibited ovarian cancer invasion and proliferation. […] To evaluate the clinical potential of NCGC00117362, structure - activity relationship studies were performed. […] The three compounds identified have promise as therapeutics for prevention and treatment of ovarian cancer metastasis.
# PROTOCOL TABLE (as described by Inglese J, Shamu CE and Guy RK. 2007) SEQUENCE No. (e.g., 1, 2, 3, etc.); […] (e.g., Cells, Incubation, Reagent, etc.); VALUE; DESCRIPTION. 1; Cells; 4 uL; primary human omental fibroblast, black, clear bottom, low base, 1536-well Aurora assay plate. 2; Incubation; 48 hr; 37C. 3; Cells; 3 uL; 1,200 SKOV3ip1-GFP cells. 4; Compounds; 23nL; acoustic dispenser. 5; Incubation; 2 hr; room temperature. 6; Incubation; 16 hr; 37C. 7; Wash; 5 uL; 1x PBS. 8; Fixing; 5 uL; 4% paraformaldehyde (PFA). 9; Incubation; 15 min; room temperature 10; Wash, 5 uL; 1x PBS. 11; Detection; Fluorescence, excitation filter 488 nm, emission filter 509 nm. NOTES (numbers refer to Sequence numbers above) 1. For the 1,536-well format, 40 primary human omental fibroblasts and 400 mesothelial cells were seeded with 0.02 µg fibronectin and 0.02 µg collagen type I in 4 µL of growth media (2.3 mm2; Supplementary Fig. S1A). 2. Assay plates were incubated for 48 hours at 37 C. 3. After incubation, 1,200 SKOV3ip1-GFP were seeded in 3 µL of serum-free media (growth media minus FBS) on top of primary human omental cells. 4. Compounds or controls were added to each well immediately after the addition of the cancer cells. Compounds were screened in four doses (0.36-46 µmol/L), and the plates contained the positive control (Tomatine) in eight doses (0.035-75 µmol/L) and DMSO (equal volume controls) 5 - 6. The plates were incubated at room temperature for 2 hours and then at 37 degrees C for 16 hours. 7 - 10. Following incubation, the media were aspirated and each well washed with PBS (5 µL) and then fixed with 4% paraformaldehyde (PFA; 5 µL). After 15 minutes, the PFA solution was aspirated, PBS (5 µL) was added. 11. The number of GFP-labeled cells analyzed using a fluorescent cytometer TTP LabTech Acumen eX3 using 488 nm excitation filter and 509 nm emission filter. Data was normalized to the DMSO treated for negative and Tomatine treated wells for positive control. REFERENCES: Inglese J, Shamu CE and Guy RK, Reporting data from high throughput screening of small molecule libraries, Nature Chemical Biology, 2007, 3(8): 438-441. doi.org/10.1038/nchembio0807-438. Yasgar A, Shinn P, Jadhav A, Auld DS, Michael S, Zheng W, Austin CP, Inglese J and Simeonov A, Compound Management for Quantitative High-Throughput Screening. J. Assoc. Lab. Auto., 2008, 13: 79-89. doi: 10.1016/j.jala.2007.12.004.
# Potency means the concentration at half of the fitted maximal effect.
row,SMILES,Potency
1,CCOc1ccc(NC(=O)CCc2c(C)nn(-c3ccc(N4CCCC4)nn3)c2C)cc1,inactive
2,Cn1c(SCC(=O)N2CCCc3ccccc32)ncc(C(=O)Nc2ccc(F)cc2)c1=O,inactive
3,COc1ccc(-c2cn3c(C)c(C(=O)Nc4cc(C)cc(C)c4)sc3n2)cc1,8.91 µM (active)
4,COc1ccc(C2(Nc3cccc(F)c3)C(=O)c3ccccc3C2=O)cc1,inactive
5,Cc1ccc(CNC(=O)CCc2c(C)nn(-c3ccc(N4CCCC4)nn3)c2C)cc1,inactive
6,CSc1ncc(Cl)c(C(=O)Nc2ccc(S(=O)(=O)N3CCCC(C)C3)cc2)n1 (stereo not given),inactive
7,Cc1cccc(OCCCC(=O)Nc2sc3c(c2C(N)=O)CCC(C)C3)c1 (stereo not given),inactive
8,CN1CCN(C2(CNC(=O)COc3ccc(C(C)(C)C)cc3)CCCCC2)CC1,inactive
9,CC(C)(C)OC(=O)N1CCC(c2c(C(=O)N3CCN(c4cccc(Cl)c4)CC3)cnn2-c2cccc(Cl)c2)CC1,inactive
10,COc1cccc(CNC(=O)CN2C(=O)CCc3cc(S(=O)(=O)N4CCOCC4)ccc32)c1,inactive
11,COc1ccc(CN2CCc3nc(Nc4ccccc4)ncc3C2)c(OC)c1OC,inactive
12,Cc1cccc(N2CCN(C(=O)c3cc4c(=O)oc5ccccc5c4s3)CC2C)c1 (stereo not given),inactive
13,Cc1ccc(S(=O)(=O)N2CCC(C(=O)Nc3cc(C)ccc3C)CC2)cc1,inactive
14,CCCCCn1c(=O)[nH]c2cc(C(=O)Nc3cc(C)cc(C)c3)ccc2c1=O,inactive
15,Cc1ccc2c(c1)N(C(=O)Nc1ccc(Br)cc1F)CCO2,inactive
16,COc1ccc(C2=CC(c3ccccc3Cl)n3nc(-c4ccc(Cl)cc4)nc3N2)cc1 (stereo not given),inactive
17,Cc1ccc(-c2nn3c(=O)cc(CN4CCN(C(=O)Nc5cccc(C(F)(F)F)c5)CC4)nc3s2)cc1,inactive
18,CC(C(C)N1CC(=O)NC(=O)C1)N1CC(=O)NC(=O)C1 (stereo not given),inactive
19,Cc1ccc(/C=C(\C#N)C(=O)Nc2cc(C)ccc2C)cc1,inactive
20,Cc1ccc(Nc2nc3ccccc3nc2-n2nc(C)cc2C)c(Cl)c1,inactive
21,Cn1c(=O)c2c(n3c4ccccc4nc13)NC(=O)CC2c1cccc(Cl)c1 (stereo not given),inactive
22,CCCCOc1ccc(CNC(=O)c2ccc3c(c2)N(C)C(=O)C2CCCCN32)cc1 (stereo not given),inactive
23,O=C(CCC(=O)N1CC2CCCN2c2ccccc21)NCc1ccccc1Cl (stereo not given),inactive

row,SMILES,Potency
1,C[C@]12CCC3=C4CCC(=O)C=C4CC[C@@H]3[C@H]1CC[C@@]2(O)CC#N,inactive
2,O=C(CCc1ccccc1)NCc1ccc2c(c1)CCN2C(=O)c1ccccc1,inactive
3,CCOc1ccc(NC(=O)c2c(NC(=O)Cc3ccccc3)sc3c2CCCCC3)cc1,inactive
4,COc1cc(C(=O)N2CCC(c3ccncc3)CC2)cc(OC)c1OC,inactive
5,CCC(C(=O)Nc1cc(OC)ccc1OC)n1c(=O)c(C(F)(F)F)nc2ccccc21 (stereo not given),inactive
6,CCOC(=O)C1CCC(CN(Cc2ccc(OC)cc2)S(=O)(=O)c2ccc(F)c(C(=O)Nc3cc(C)ccc3C)c2)CC1 (stereo not given),inactive
7,O=C(Nc1ccc(-c2nc3cc(NC(=O)c4ccccc4Cl)ccc3o2)cc1)c1ccccc1Cl,inactive
8,O=C(Cn1nc(C(F)(F)F)c2c1CCCC2)Nc1ccc(Cl)cc1,inactive
9,CCc1cccc(NC(=O)CN(c2ccc(C)c(C)c2)S(=O)(=O)c2ccsc2C(=O)OC)c1,inactive
10,CC=CCC=CCCC(=O)[C@H]1O[C@@H]1C(N)=O,inactive
11,Cc1ccc2nc(N3CCN(c4cccc(Cl)c4)CC3)c3nnnn3c2c1,inactive
12,COc1ccc(C2CC(=O)Nc3c2c(=O)nc2c(C)cccn32)cc1OC (stereo not given),inactive
13,CC(C)Cn1c(=O)c2ccccc2n2c(CCC(=O)N3CCN(c4cccc(Cl)c4)CC3)nnc12,inactive
14,CC(NC(=O)c1cc2c(=O)n3ccccc3nc2n(C(C)C)c1=N)c1ccccc1 (stereo not given),inactive
15,CCOC(=O)c1ccccc1NC(=O)c1sc2nc(-c3ccc(F)cc3)cn2c1C,inactive
16,CCOC(=O)c1cc2c(=O)n3ccccc3nc2n(Cc2ccco2)c1=NC(=O)c1ccc(F)cc1,inactive
17,COc1ccccc1-c1nnc(SCC(N)=O)o1,inactive
18,CC(=O)OC[C@@H]1O[C@@H](n2ccc(=O)[nH]c2=O)[C@H](OC(C)=O)[C@H]1OC(C)=O,inactive
19,O=C(CN1c2ccccc2S(=O)(=O)c2ccccc21)Nc1cccc(C(F)(F)F)c1,inactive
20,Cc1nc2c(-c3ccccc3)c(C)nn2c(C)c1CCC(=O)NCCc1ccccc1,inactive
21,O=C(CCSCc1cccc(F)c1)NCc1ccccc1,inactive
22,Cc1cccc(NC(=O)C2CCN(S(=O)(=O)c3c(C)noc3/C=C/c3ccco3)CC2)c1,inactive
23,COc1cc2ccccc2cc1C(=O)Nc1cccc(-c2nc3ccccc3o2)c1,inactive

row,SMILES,Potency
1,O=S(=O)(NCCS(=O)(=O)N1CCN(c2ccccc2)CC1)c1ccc(Cl)cc1,inactive
2,CCc1ccccc1N1CC(c2nc3ccccc3n2CCCCOc2ccccc2)CC1=O (stereo not given),inactive
3,COc1cc(Nc2nc(-c3ccc(OC)c(OC)c3)nc3ccccc23)cc(OC)c1,10 µM (active)
4,CN(C(=O)CSc1nnc(NC(=O)Nc2ccccc2)s1)c1ccccc1,inactive
5,CCOC(=O)CN1C(C(=O)c2ccccc2)=C(OC(=O)C(C)(C)C)c2ccccc2S1(=O)=O,inactive
6,Cc1nn(-c2ccc(N3CCCCC3)nn2)c(C)c1CCC(=O)NCc1ccc(F)cc1,inactive
7,COc1cc2nc(SCC(=O)Nc3ccccc3F)n3nc(-c4ccccc4)nc3c2cc1OC,inactive
8,COc1ccc(-c2cn3c(n2)sc2cc(C(=O)Nc4ccc(F)cc4)ccc23)cc1,inactive
9,O=C(NCCc1ccccc1)c1ccc2c(c1)N(Cc1ccc(F)cc1)C(=O)c1ccccc1S2(=O)=O,inactive
10,CCc1nc2nc(C)cc(Nc3ccc(F)c(Cl)c3)n2n1,inactive
11,COc1ccc(NC(=O)c2cnc(Nc3ccc(C)c(Cl)c3)c3ccccc23)cc1OC,inactive
12,CCOc1ccccc1N(C)C(=O)c1cc2c(s1)-c1ccccc1OC2,inactive
13,O=C(CCCn1c(=O)c2cccn2c2cccnc21)NCc1ccc(F)cc1,inactive
14,Cc1ccc(-n2c(SCC(=O)Nc3cccc(F)c3)nc3c(oc4ccccc43)c2=O)cc1C,inactive
15,CCN1CCN(c2ncnc3c2cnn3-c2ccc(C)c(C)c2)CC1,inactive
16,O=C(Nc1c(-c2ccc(F)cc2)nc2ccccn12)c1cccc(F)c1,inactive
17,COc1ccc(NC(=O)COCc2cc(-c3ccco3)on2)cc1,inactive
18,Cc1ccc(-c2cc(N)n(Cc3cccc(Cl)c3)n2)cc1,inactive
19,COc1ccc2oc(=O)c(-c3cn4c(n3)sc3cc(OC)ccc34)cc2c1,inactive
20,CO[C@H]1C[C@@H]2CC[C@@H](C)[C@@](O)(O2)C(=O)C(=O)N2CCCC[C@@H]2C(=O)O[C@H]([C@@H](C)C[C@@H]2CC[C@H](O)[C@H](OC)C2)CC(=O)[C@H](C)C=C(C)[C@@H](O)[C@@H](OC)C(=O)[C@H](C)C[C@H](C)C=CC=CC=C1C,inactive
21,CCc1ccc(S(=O)(=O)c2nnn3c2nc(NCc2ccccc2OC)c2cc(Cl)ccc23)cc1,inactive
22,COc1ccc2c(c1)CCc1c(C(=O)Nc3cc(C)ccc3O)noc1-2,inactive
23,CCc1ccc(NC(=O)CSc2nc3c([nH]c4ccccc43)c(=O)n2-c2cccc(OC)c2)cc1,inactive

row,SMILES,Potency
1,CCC(C(=O)Nc1cccc(Cl)c1C)n1nc(-c2ccc(C)cc2)ccc1=O (stereo not given),inactive
2,COc1ccc(/C=C/c2nc(C#N)c(NCc3ccc(F)cc3)o2)cc1OC,inactive
3,Cc1ccc(NC(=O)c2oc3ccc(S(=O)(=O)N4CCCCC4)cc3c2C)cc1Cl,inactive
4,CCSc1ncc(Cl)c(C(=O)Nc2cc(C)ccc2C)n1,inactive
5,CCN(CC)CCCCNc1ncc2c(n1)N(C)C(=O)N(c1c(Cl)c(OC)cc(OC)c1Cl)C2,inactive
6,CSc1ccc(CCNC(=O)c2cnn(-c3ccccc3)c2-n2cccc2)cc1,inactive
7,CON=C(C(=O)N[C@@H]1C(=O)N2C(C(=O)OCOC(=O)C(C)(C)C)=C(C=Cc3scnc3C)CS[C@H]12)c1csc(N)n1,inactive
8,CCOC(=O)c1c(N)n(-c2cccc(C)c2C)c2nc3ccccc3nc12,inactive
9,CCc1nccn1S(=O)(=O)c1cc(Br)ccc1Br,inactive
10,CC1CCCCN1CC(=O)N1CCCc2c1c(=O)oc1ccc(OCc3ccccc3)cc21 (stereo not given),inactive
11,Cc1ccc(-n2ncc3c(NCCCn4ccnc4)ncnc32)cc1Cl,inactive
12,Cc1ccc2nc(COc3ccc(NC(=O)COc4ccccc4F)cc3)cc(=O)n2c1,inactive
13,Cc1ccc(NC(=O)CCCn2c(=O)c3cccn3c3ccccc32)cc1Cl,inactive
14,CO[C@H]1O[C@@H]2O[C@@]3(C)CC[C@@H]4[C@@H](C)CC[C@@H]([C@H]1C)[C@@]24OO3,inactive
15,CC=CC[C@@H](C)C(=O)[C@H]1C(=O)N[C@@H](C(C)C)C(=O)N(C)CC(=O)N(C)[C@@H](CC(C)C)C(=O)N[C@@H](C(C)C)C(=O)N(C)[C@@H](CC(C)C)C(=O)N[C@@H](C)C(=O)N[C@H](C)C(=O)N(C)[C@@H](CC(C)C)C(=O)N(C)[C@@H](CC(C)C)C(=O)N(C)[C@@H](C(C)C)C(=O)N1C,inactive
16,CN(CC(=O)Nc1ccccc1F)S(=O)(=O)c1ccc2c(c1)c(=O)n(C)c(=O)n2C,inactive
17,CCOC(=O)c1nc(Nc2ccc(C(=O)OC)cc2)c2ccccc2n1,inactive
18,Cc1ccc(NC(=O)c2nc(S(=O)(=O)Cc3cccc(C)c3)ncc2Cl)cc1,3.16 µM (active)
19,N#Cc1nc(/C=C/c2ccc(F)cc2)oc1NCc1ccc(F)cc1,inactive
20,Fc1ccc(-n2ncc3c(Nc4ccc(Oc5ccccc5)cc4)ncnc32)cc1,inactive
21,O=C(CC1C(=O)N(c2ccccc2)C(=O)N1CCc1cccs1)Nc1ccc(F)cc1 (stereo not given),inactive
